Test results: the supplement of paper PMC6555819

Legend:
Experiment in all cases: PBM binding z-score (relative to random genomic background probes); higher = stronger binding; sequences stand for … in GC…GCGATTGACAGCGTAGAATGAAGG
[1] = system: FXR:RXRa (NR concentration 270 nM, RXRa partner concentration 90 nM)
Outline: (§1)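 Custom Agilent 4×180K protein-binding microarrays carried double-stranded probes, each with a 34-nt variable region. These regions held direct-repeat seeds, single-nucleotide variants, half-site ablations and random human genomic background sequences. Ligand-free nuclear receptor dimers were incubated on the arrays for 1 h, antibodies against each partner (one per run) detected binding, and scanned fluorescence was regression-normalized. Binding z-scores take the random background probes as reference.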

[2] = system: LXRa:RXRa (NR concentration 270 nM, RXRa partner concentration 90 nM)
Outline: as §1

[3] = system: LXRa homodimer (NR concentration 270 nM)
Outline: as §1

[4] = system: LXRb:RXRa (NR concentration 270 nM, RXRa partner concentration 90 nM)
Outline: as §1

[5] = system: LXRb homodimer (NR concentration 270 nM)
Outline: as §1

[6] = system: PPARa:RXRa (NR concentration 270 nM, RXRa partner concentration 90 nM)
Outline: as §1

[7] = system: PPARg:RXRa (NR concentration 180 nM, RXRa partner concentration 90 nM)
Outline: as §1

[8] = system: PPARg:RXRa 270nM:90nM, anti-RXR (NR concentration 270 nM, RXRa partner concentration 90 nM)
Outline: as §1

[9] = system: PPARg:RXRa 30nM:10nM, anti-RXR (NR concentration 30 nM, RXRa partner concentration 10 nM)
Outline: as §1

[10] = system: PPARg:RXRa 90nM:30nM, anti-RXR (NR concentration 90 nM, RXRa partner concentration 30 nM)
Outline: as §1

[11] = system: PPARg:RXRa DBDmut IVT, anti-RXR (DBD mutation: RXRa K156A/R161A, NR concentration 270 nM, RXRa partner concentration 90 nM)
Outline: as §1

[12] = system: PPARg:RXRa IVT, anti-PPARg (NR concentration 270 nM, RXRa partner concentration 90 nM)
Outline: as §1

[13] = system: PPARg DBDmut:RXRa IVT, anti-PPARg (DBD mutation: PPARg1 K132A/R137A, NR concentration 270 nM, RXRa partner concentration 90 nM)
Outline: as §1

[14] = system: PPARg DBDmut IVT, anti-PPARg (DBD mutation: PPARg1 K132A/R137A, NR concentration 270 nM)
Outline: as §1

[15] = system: PPARg homodimer (NR concentration 180 nM)
Outline: as §1

[16] = system: PXR:RXRa (NR concentration 270 nM, RXRa partner concentration 90 nM)
Outline: as §1

[17] = system: PXR homodimer (NR concentration 270 nM)
Outline: as §1

[18] = system: RARa:RXR (NR concentration 270 nM, RXRa partner concentration 90 nM)
Outline: as §1

[19] = system: RARa homodimer (NR concentration 270 nM)
Outline: as §1

[20] = system: RARb:RXRa (NR concentration 270 nM, RXRa partner concentration 90 nM)
Outline: as §1

| Sequence | PBM binding z-score [1] | PBM binding z-score [2] | PBM binding z-score [3] | PBM binding z-score [4] | PBM binding z-score [5] | PBM binding z-score [6] | PBM binding z-score [7] | PBM binding z-score [8] | PBM binding z-score [9] | PBM binding z-score [10] | PBM binding z-score [11] | PBM binding z-score [12] | PBM binding z-score [13] | PBM binding z-score [14] | PBM binding z-score [15] | PBM binding z-score [16] | PBM binding z-score [17] | PBM binding z-score [18] | PBM binding z-score [19] | PBM binding z-score [20] |
| --- | --- | --- | --- | --- | --- | --- | --- | --- | --- | --- | --- | --- | --- | --- | --- | --- | --- | --- | --- | --- |
| TCTTGTAGATCACCAGGTTAAGAAAGCTGGCCAA | 0.657 | 0.602 | -0.148 | 0.696 | 0.00375 | 1.47 | 0.304 | 2.21 | 3.04 | 2.67 | 2.51 | 1.98 | -0.0157 | 0.181 | 0.18 | 0.513 | -0.16 | 0.889 | 0.399 | 0.639 |
| CAAACTAGGTCAAGGGCAAAGTCGGTTTGTGCCA | 3.97 | 3.12 | 0.592 | 2.17 | 0.2 | 5.38 | 9.21 | 8.06 | 6.95 | 8.38 | 8.17 | 8.56 | 2.21 | 2.46 | 3.97 | 2.25 | 0.415 | 2.77 | 0.377 | 4.27 |
| ATACCAAGGTGATCGTGAGGTCTTTGATACTAAC | 0.467 | 0.136 | 0.00658 | 0.0706 | -0.603 | 0.646 | 0.322 | 0.105 | -0.238 | -0.296 | 0.237 | 1.08 | 0.449 | 0.702 | 0.551 | 0.655 | -0.114 | 0.833 | 0.255 | 0.705 |
| TCCTGTAGATCAAGCAGGTTAAGAAAGCCTGAGT | 0.115 | 0.256 | -0.387 | 0.136 | -1.12 | 0.563 | -0.537 | 1.19 | 2.38 | 1.42 | 1.36 | -0.00456 | 0.0504 | -0.299 | -0.486 | 0.372 | 0.0191 | 0.301 | -0.136 | 0.0343 |
| TCGAGTAGGTTAGTCGGGGCATTCAGCCAACATA | -0.132 | -0.201 | -0.628 | 0.294 | -0.855 | 0.44 | -0.224 | 0.553 | 0.435 | 0.377 | 2.04 | 1.69 | -0.526 | -0.18 | -0.242 | -0.0448 | -0.488 | 0.00411 | -0.698 | 0.351 |
| ATATGTAGGTTAAGGGTCAATCAGGTTGGTTCGC | 4.97 | 4.62 | 1.8 | 4.47 | 1.35 | 6.65 | 11.6 | 9.7 | 10.1 | 10.8 | 7.74 | 7.77 | 1.78 | 2.49 | 4.11 | 5.32 | 1.21 | 5.74 | 2.21 | 3.64 |
| TTACCAAGGTGAAGCTCGTTGATCCCTCTGTAGA | 0.0851 | -0.0821 | -1.1 | -0.274 | -1.24 | 1.09 | -0.0345 | 0.378 | 0.125 | 0.429 | 1.63 | 2.34 | -0.257 | -0.63 | -0.515 | -0.27 | -0.88 | 0.172 | -0.72 | 1.29 |
| GCAACTGGGGCAAAGCAGGTTACCATAAGGTTGG | 0.393 | 0.00585 | -0.385 | 0.511 | -0.769 | 2.06 | 2.61 | 2.77 | 0.156 | 1.77 | 5.89 | 5.52 | 0.219 | -0.357 | -0.0265 | 0.339 | -0.607 | 0.838 | -0.392 | 0.995 |
| CGTCCAAGGTCAAAGGCCAGTGAAGAGATGACGG | 7.32 | 5.28 | 0.422 | 3.87 | 0.919 | 6.01 | 6.49 | 6.54 | 3.55 | 5.57 | 3.42 | 4.02 | 0.425 | 0.106 | 3.37 | 4.39 | 0.655 | 5.25 | 0.426 | 5.29 |
| CGTACTAGGTCATTGACAGGACAGTGAATAGTAA | 4.65 | 3.15 | 0.997 | 2.29 | 0.27 | 4.07 | 6.36 | 5.47 | 3.06 | 4.93 | 7.67 | 7.54 | 3.72 | 3.85 | 3.05 | 1.64 | 0.269 | 2.54 | 0.282 | 3.67 |
| TCTCGGAGGACTCGAAAGGTCAGAGCTCGACATC | 1.95 | 2.86 | 1.04 | 2.66 | -0.682 | 3.21 | 0.567 | 2.34 | 2.29 | 1.88 | 1.26 | 0.952 | -0.254 | -0.419 | 1.63 | 3.16 | 0.0023 | 3.76 | -0.0102 | 3.62 |
| ATCTCTAGGTAAGACTCAGTTCGGTGAAGAACGC | 0.336 | 0.318 | 0.624 | 0.144 | 0.85 | -0.0565 | -0.0259 | 0.127 | -0.00912 | 0.104 | 2.26 | 1.24 | 0.576 | 0.0505 | 0.778 | 0.179 | 0.754 | 0.0942 | 0.985 | 0.104 |
| CTCGATAGGTCGGTTGAGGTGAGTATACGGATAA | 0.692 | 0.287 | -0.389 | 0.0394 | -0.451 | 0.659 | -0.0443 | -0.187 | -0.208 | -0.177 | -0.342 | 0.362 | 0.83 | 0.287 | 0.144 | 1.21 | 0.123 | 1.11 | -0.0628 | 1.17 |
| TAGCCTAGGTCAGATAGGGCCAGTATACGCTATA | 2.49 | 0.979 | -0.0979 | 0.697 | -0.375 | 1.59 | 0.726 | 0.567 | -0.0576 | 0.283 | 0.509 | 1.38 | 0.269 | 0.324 | 0.391 | 1.37 | -0.14 | 0.802 | -0.488 | 3.05 |
| ATCGAAAGGTCGACGAGGTGGGTATACACCGTTT | 3.58 | 3.27 | 0.14 | 2.55 | 0.209 | 4.1 | 2.2 | 2.89 | 0.706 | 1.6 | 0.15 | 1.75 | 0.733 | 1.26 | 1.34 | 2.6 | 0.341 | 2.98 | -0.0132 | 3.68 |
